Consider 15 targets from the supplement of paper PMC10849652.

Of roughly 8,800 targets only a part is listed; those with a hit were picked by preference. About 0.5% of all pairs of compound and target were hits. A number with no mark means an inactive call.

Experiment in all cases: log2 fold change, soluble protein after heating vs DMSO (PISA); higher = thermal stabilisation; K562 lysate, 10 uM; active = over 0.2 and 3.5 SD of the protein, either way, in both replicates (recomputed)
Compound in one test: Cc1cn(-c2cc(NC(=O)c3ccc(C)c(Nc4nccc(-c5cccnc5)n4)c3)cc(C(F)(F)F)c2)cn1 [nilotinib]
In outline:
(§1)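 The values are log-two fold changes in thermal stability compared with solvent controls and come from duplicates. They were obtained by TMTpro 16plex LC-MS/MS, with channel sums equalised, on the supernatant after 21,000xg for 90 min. That supernatant came from crude K562 extract at 1 mg/mL protein treated with 10 μM compound for 30 min, heated for 3 min across 48°C-58°C, pooled and brought to 0.5% NP-40 at 4°C.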

Compound in test [1]: Cc1nc(Nc2n[nH]c3c2CN(C(=O)N[C@H](CN(C)C)c2ccccc2)C3(C)C)c2sccc2n1
An outline of the steps:
as §1

Compound in another test: Cc1nc(Nc2ncc(C(=O)Nc3c(C)cccc3Cl)s2)cc(N2CCN(CCO)CC2)n1 [dasatinib]
In outline: as §1

Compound in test [2]: Cc1ncc(-c2ccnc(Nc3ccc(S(C)(=O)=O)cc3)n2)n1C(C)C
An outline of the steps: as §1

Compound in test [3]: Cn1cc(-c2ccc3c(c2)CCN3C(=O)Cc2cccc(C(F)(F)F)c2)c2c(N)ncnc21
In outline:
as §1

Compound in a further test: Cn1cc(CNCC2CCN(c3ncc(C(=O)NO)cn3)CC2)c2ccccc21 [quisinostat]
In outline: as §1

Compound in another test: Cn1cncc1[C@@](N)(c1ccc(Cl)cc1)c1ccc2c(c1)c(-c1cccc(Cl)c1)cc(=O)n2C [tipifarnib]
In outline:
as §1

Compound in test [4]: NC(=O)Nc1cc(-c2cccc(F)c2)sc1C(=O)N[C@H]1CCCNC1
In outline: as §1

Compound in test [5]: NC(=O)c1cnc(N[C@@H]2CCCC[C@@H]2N)nc1Nc1cccc(-n2nccn2)c1
An outline of the steps:
as §1

Compound in test [6]: NC1(c2ccc(-c3nc4ccn5c(=O)[nH]nc5c4cc3-c3ccccc3)cc2)CCC1
An outline of the steps:
as §1

Chain of UniProt Q9UBU8 (Q9UBU8 whole entry, looked up): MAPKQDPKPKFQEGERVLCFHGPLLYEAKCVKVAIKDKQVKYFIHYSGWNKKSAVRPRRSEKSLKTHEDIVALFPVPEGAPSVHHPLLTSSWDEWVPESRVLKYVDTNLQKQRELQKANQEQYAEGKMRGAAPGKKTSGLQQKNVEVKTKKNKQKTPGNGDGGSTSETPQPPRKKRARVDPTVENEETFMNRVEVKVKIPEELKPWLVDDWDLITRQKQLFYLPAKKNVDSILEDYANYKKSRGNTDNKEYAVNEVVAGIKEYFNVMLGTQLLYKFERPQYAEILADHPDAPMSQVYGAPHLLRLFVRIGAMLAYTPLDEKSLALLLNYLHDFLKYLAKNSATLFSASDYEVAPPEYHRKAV
Chain of UniProt Q93074 (Q93074 whole entry, looked up): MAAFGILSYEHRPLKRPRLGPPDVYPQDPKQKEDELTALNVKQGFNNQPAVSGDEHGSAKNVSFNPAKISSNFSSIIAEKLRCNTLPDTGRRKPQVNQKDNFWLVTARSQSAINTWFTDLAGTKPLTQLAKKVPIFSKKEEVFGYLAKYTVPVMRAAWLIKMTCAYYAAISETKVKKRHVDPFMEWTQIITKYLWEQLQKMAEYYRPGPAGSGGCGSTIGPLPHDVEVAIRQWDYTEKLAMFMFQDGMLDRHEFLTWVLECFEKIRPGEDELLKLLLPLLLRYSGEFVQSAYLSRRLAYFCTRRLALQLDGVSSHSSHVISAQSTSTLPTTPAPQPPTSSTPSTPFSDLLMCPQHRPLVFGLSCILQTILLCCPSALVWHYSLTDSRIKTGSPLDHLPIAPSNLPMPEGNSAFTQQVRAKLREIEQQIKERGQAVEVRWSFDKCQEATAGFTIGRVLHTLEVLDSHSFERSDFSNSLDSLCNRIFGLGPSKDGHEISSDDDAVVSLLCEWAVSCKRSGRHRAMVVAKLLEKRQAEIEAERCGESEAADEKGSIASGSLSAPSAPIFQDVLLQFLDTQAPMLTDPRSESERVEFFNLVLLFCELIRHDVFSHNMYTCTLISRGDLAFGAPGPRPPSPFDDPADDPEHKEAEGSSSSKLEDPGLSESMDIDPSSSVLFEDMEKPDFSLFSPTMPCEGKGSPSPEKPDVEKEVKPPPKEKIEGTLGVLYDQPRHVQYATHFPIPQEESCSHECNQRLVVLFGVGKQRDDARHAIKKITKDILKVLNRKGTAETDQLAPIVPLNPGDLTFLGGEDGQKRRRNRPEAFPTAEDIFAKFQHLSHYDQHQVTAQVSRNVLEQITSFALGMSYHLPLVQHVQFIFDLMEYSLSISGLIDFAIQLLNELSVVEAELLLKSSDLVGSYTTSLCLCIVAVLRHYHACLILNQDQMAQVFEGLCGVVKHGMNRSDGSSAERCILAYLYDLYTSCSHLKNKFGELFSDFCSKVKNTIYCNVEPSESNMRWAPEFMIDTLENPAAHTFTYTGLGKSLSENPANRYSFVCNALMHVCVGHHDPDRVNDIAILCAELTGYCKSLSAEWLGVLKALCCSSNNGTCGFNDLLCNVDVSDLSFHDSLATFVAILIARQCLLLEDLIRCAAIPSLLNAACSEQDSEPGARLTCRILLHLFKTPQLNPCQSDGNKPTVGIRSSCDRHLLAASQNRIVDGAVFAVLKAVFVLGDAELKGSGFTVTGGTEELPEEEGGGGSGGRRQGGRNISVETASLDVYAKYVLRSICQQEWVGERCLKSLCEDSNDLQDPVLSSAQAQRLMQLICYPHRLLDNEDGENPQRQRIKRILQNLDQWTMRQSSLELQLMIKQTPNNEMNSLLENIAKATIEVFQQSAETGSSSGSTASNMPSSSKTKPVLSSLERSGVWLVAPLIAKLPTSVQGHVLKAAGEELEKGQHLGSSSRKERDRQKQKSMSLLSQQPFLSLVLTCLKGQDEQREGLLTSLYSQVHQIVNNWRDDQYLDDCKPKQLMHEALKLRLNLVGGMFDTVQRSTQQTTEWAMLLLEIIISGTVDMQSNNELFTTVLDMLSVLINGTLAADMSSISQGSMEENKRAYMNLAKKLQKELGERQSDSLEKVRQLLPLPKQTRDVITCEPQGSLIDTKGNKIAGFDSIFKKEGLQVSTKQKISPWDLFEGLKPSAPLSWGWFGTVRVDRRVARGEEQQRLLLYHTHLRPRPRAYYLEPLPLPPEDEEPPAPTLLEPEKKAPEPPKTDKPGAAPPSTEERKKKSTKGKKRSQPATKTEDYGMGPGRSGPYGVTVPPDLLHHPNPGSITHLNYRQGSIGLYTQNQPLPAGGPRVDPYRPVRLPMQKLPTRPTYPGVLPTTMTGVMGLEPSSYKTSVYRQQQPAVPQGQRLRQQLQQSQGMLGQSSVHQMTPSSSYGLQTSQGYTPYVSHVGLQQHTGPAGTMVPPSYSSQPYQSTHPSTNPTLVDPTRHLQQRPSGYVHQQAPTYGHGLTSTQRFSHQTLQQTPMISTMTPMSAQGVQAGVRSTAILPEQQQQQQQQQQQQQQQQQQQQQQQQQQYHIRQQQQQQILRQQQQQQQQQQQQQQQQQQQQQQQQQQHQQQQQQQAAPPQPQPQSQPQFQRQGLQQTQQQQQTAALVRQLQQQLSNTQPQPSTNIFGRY
Chain of UniProt O95297 (O95297 whole entry, looked up): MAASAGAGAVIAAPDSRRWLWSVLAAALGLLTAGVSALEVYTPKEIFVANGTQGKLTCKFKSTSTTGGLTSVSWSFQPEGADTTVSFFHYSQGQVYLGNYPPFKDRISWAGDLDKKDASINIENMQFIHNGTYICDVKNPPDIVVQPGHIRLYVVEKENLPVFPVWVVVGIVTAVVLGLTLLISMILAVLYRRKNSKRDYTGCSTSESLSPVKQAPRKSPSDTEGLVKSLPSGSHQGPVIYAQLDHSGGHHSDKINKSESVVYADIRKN
Chain of UniProt Q8IYU8 (Q8IYU8 whole entry, looked up): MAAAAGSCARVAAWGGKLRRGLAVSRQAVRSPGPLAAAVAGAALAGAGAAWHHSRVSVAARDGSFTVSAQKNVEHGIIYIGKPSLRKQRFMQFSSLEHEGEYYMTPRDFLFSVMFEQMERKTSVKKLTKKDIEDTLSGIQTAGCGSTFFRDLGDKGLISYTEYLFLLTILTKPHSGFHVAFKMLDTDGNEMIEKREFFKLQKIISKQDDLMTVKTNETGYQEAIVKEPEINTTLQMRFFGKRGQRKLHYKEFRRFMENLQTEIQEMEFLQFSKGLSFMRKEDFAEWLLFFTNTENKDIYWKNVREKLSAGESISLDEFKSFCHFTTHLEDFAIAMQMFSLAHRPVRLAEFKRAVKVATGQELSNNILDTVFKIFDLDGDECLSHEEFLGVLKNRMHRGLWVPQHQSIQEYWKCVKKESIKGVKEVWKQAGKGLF
Chain of UniProt Q9UBB5 (Q9UBB5 whole entry, looked up): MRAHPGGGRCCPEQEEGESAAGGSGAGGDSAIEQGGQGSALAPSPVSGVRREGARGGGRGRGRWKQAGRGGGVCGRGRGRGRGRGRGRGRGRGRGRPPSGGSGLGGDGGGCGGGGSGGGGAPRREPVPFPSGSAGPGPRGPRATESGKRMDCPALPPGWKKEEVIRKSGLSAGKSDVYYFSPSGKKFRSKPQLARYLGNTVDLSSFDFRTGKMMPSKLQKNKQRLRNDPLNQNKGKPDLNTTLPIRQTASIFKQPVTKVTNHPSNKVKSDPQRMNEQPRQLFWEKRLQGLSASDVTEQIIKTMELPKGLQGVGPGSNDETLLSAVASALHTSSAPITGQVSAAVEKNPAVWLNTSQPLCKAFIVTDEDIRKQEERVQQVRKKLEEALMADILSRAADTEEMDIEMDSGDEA
Chain of UniProt Q13601 (Q13601 whole entry, looked up): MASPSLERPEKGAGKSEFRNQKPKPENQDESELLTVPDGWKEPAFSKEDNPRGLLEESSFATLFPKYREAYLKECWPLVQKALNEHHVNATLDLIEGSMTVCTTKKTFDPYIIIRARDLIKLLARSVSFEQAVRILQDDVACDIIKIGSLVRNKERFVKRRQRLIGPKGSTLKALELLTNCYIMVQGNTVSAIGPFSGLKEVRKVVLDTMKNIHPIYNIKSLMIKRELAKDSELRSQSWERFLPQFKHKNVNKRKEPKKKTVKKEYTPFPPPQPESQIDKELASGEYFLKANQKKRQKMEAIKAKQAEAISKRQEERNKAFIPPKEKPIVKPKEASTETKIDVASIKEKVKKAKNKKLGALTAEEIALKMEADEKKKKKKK
Chain of UniProt Q96T76 (Q96T76 whole entry, looked up): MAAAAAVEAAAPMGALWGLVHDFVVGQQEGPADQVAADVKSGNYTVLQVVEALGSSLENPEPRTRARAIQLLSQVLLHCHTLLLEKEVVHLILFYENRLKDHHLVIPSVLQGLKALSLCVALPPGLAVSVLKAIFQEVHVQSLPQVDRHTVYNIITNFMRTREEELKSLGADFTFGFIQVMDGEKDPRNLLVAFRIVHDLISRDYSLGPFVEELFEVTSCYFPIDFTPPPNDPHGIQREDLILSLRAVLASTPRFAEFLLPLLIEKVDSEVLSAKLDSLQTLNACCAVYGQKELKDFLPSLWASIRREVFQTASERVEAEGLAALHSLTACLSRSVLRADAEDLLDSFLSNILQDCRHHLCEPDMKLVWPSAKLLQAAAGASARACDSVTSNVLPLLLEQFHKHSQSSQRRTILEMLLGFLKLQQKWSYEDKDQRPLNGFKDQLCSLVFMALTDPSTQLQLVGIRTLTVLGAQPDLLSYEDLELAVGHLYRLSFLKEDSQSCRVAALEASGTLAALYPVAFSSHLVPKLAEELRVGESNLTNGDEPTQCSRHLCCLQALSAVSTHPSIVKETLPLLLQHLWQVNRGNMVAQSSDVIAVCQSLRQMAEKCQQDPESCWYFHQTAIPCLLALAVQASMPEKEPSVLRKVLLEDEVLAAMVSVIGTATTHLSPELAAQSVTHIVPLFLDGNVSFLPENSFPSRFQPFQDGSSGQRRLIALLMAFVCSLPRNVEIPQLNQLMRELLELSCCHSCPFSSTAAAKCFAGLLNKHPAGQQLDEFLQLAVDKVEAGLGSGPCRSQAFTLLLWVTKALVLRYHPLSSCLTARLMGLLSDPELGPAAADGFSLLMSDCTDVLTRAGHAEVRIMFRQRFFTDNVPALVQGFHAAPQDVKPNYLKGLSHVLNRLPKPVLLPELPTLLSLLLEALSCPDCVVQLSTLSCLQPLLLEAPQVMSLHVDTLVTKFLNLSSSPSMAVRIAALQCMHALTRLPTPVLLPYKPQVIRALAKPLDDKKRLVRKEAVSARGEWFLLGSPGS

In the case of MPZL1 (UniProt O95297), the log2 fold change with nilotinib is -0.03; in [1], 0.032; with dasatinib it was 0.033; in [2], -0.014; in test [3], 0.018; with quisinostat, 0.071. Moreover, the log2 fold change with tipifarnib is 0.035; in test [4], -0.02; in test [5] it was 0.026; in test [6], 0.028.

Regarding MBOAT2 (UniProt Q6ZWT7), the log2 fold change in the test with nilotinib is -0.006; in [1], -0.095; with dasatinib, -0.178; in test [2], 0.024; in test [3] it was -0.027; with quisinostat it was -0.042. Further, the log2 fold change with tipifarnib is 0.12; in test [4], 0.011; in [5], 0.03; in test [6] it was -0.012.

Consider LIG4 (UniProt P49917), for which the log2 fold change with nilotinib was 0.02; in [1], -0.072; with dasatinib, 0.018; in test [2] it was -0.008; in test [3], -0.026; with quisinostat, -0.085. Also, the log2 fold change in the test with tipifarnib was 0.038; in [4] it was 0.066; in [5], -0.045; in [6] it was -0.005.

MICU2 (UniProt Q8IYU8): the log2 fold change is -0.052 with nilotinib; 0.02 in [1]; -0.026 with dasatinib; 0.048 in test [2]; -0.015 in test [3]; -0.03 with quisinostat. The log2 fold change with tipifarnib is -0.043; in test [4], 0.07; in [5] it was 0.105; in [6], -0.009.

In the case of MED12 isoform 2 (UniProt Q93074), the log2 fold change was -0.017 with nilotinib; -0.025 in test [1]; -0.024 with dasatinib; -0.009 in test [2]; 0.01 in [3]; -0.05 in the test with quisinostat. Also, the log2 fold change in the test with tipifarnib is 0.005; in [4], 0.034; in test [5], 0.019; in test [6], 0.002.

Take LUC7L (UniProt Q9NQ29): the log2 fold change with nilotinib was -0.027; in test [1] it was -0.113; with dasatinib, -0.032; in test [2] it was -0.047; in [3] it was 0.023; with quisinostat, 0.22. The log2 fold change is 0.033 with tipifarnib, -0.207 in test [4], -0.014 in test [5] and 0.032 in test [6].

For the target LYSMD3 (UniProt Q7Z3D4), the log2 fold change with nilotinib was -0.096; in test [1] it was -0.293; in the test with dasatinib, -0.083; in [2] it was 0.171; in [3] it was -0.068; in the test with quisinostat, -0.037. The log2 fold change in the test with tipifarnib is 0.352 (active); in [4], -0.022; in [5], 0.057; in test [6], 0.023.

For the target MBD2 (UniProt Q9UBB5), the log2 fold change is 0.012 with nilotinib; 0.007 in [1]; -0.039 with dasatinib; 0 in test [2]; 0.069 in test [3]; -0.014 with quisinostat. The log2 fold change in the test with tipifarnib was -0.011; in [4] it was -0.009; in test [5] it was -0.003; in [6], 0.024.

Regarding METTL21A (UniProt Q8WXB1), the log2 fold change with nilotinib is 0.017; in [1], 0.055; with dasatinib, 0.023; in test [2] it was 0.026; in test [3] it was -0.064; in the test with quisinostat, -0.069. Moreover, the log2 fold change with tipifarnib was -0.005; in test [4] it was -0.001; in test [5] it was -0.007; in test [6] it was 0.003.

With KRR1 (UniProt Q13601), the log2 fold change with nilotinib was -0.057; in test [1] it was 0.058; in the test with dasatinib, -0.014; in [2], 0.006; in test [3], 0.012; with quisinostat, -0.336 (active). Besides, the log2 fold change with tipifarnib is -0.039; in test [4], 0.018; in test [5], 0.022; in test [6], -0.08.

For the target MMS19 isoform 8 (UniProt Q96T76), the log2 fold change was -0.014 with nilotinib; 0.019 in test [1]; -0.043 with dasatinib; 0.018 in [2]; -0.011 in test [3]; -0.056 with quisinostat. For the same target, the log2 fold change with tipifarnib was -0.002; in test [4], 0.053; in [5], 0.014; in test [6], 0.004.

With MORF4L1 isoform 2 (UniProt Q9UBU8), the log2 fold change was 0.037 with nilotinib; 0.069 in [1]; -0.013 with dasatinib; -0.009 in test [2]; 0 in test [3]; 0 with quisinostat. In addition, the log2 fold change with tipifarnib is -0.009; in test [4], -0.007; in test [5] it was -0.008; in test [6], -0.018.

With MGST1 (UniProt P10620), the log2 fold change is 0.033 with nilotinib; -0.002 in [1]; -0.012 with dasatinib; -0.017 in test [2]; 0.014 in test [3]; -0.029 with quisinostat. The log2 fold change in the test with tipifarnib is 0.02; in [4], 0.085; in [5] it was -0.007; in test [6], -0.012.

Take MORC2 (UniProt Q9Y6X9): the log2 fold change in the test with nilotinib was -0.012; in test [1], -0.02; with dasatinib, -0.046; in [2], 0.006; in test [3] it was 0.051; in the test with quisinostat it was -0.05. Moreover, the log2 fold change with tipifarnib was 0.024; in test [4] it was 0.049; in test [5], 0.028; in test [6] it was -0.001.

On to KIF21A isoform 5 (UniProt Q7Z4S6), for which the log2 fold change with nilotinib was 0.011; in test [1], 0.036; in the test with dasatinib it was 0.001; in test [2], 0; in [3] it was 0.001; with quisinostat, -0.011. For the same target, the log2 fold change with tipifarnib is -0.048; in test [4], 0.048; in test [5], -0.009; in test [6], -0.028.
